Screening data deposited in PubChem BioAssay by National Center for Advancing Translational Sciences (NCATS).
KinaseGlo FLuc: counter-screen: inhibitors of Kinase-Glo firefly luciferase. Potency, µM (series often up to 38.3 µM), hits mostly inhibitors. 200,000 tested, 0.28% active. Kinase-Glo luciferase, ATP luminescence, 8 min. AID 1379. Q27757; note: nearly all actives have a fitted effect of over 60% in size
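Inhibition of Kinase-Glo luciferase light generation was assessed at 10 uM ATP in pH 7.2 imidazole buffer, with luminescence measured after eight minutes at ambient temperature.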
FLuc counter: inhibits or activates purified firefly luciferase, miR-21 counter-screen; P08659; 360,000 tested, 6.9% active; AID 588342; purified FLuc, Km substrates, luminescence inhibition; Potency, µM (series often up to 57.5 µM), hits mostly inhibitors; note: nearly all actives have a fitted effect of over 55% in size
Target sequence (P08659 whole entry, looked up): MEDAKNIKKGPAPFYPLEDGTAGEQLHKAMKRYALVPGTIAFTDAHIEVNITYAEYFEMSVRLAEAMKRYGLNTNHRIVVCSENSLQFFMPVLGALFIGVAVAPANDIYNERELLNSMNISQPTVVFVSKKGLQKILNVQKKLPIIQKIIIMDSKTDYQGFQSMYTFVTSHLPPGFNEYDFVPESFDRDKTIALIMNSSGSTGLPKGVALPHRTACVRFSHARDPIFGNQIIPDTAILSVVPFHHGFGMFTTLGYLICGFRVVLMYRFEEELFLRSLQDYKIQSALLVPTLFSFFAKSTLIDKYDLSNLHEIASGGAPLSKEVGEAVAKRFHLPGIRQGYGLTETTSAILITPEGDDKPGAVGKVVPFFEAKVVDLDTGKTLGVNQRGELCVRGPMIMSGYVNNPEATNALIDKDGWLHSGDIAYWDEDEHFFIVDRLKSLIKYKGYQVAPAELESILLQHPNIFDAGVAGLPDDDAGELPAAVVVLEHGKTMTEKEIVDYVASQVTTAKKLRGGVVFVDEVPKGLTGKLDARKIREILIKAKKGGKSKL
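Purified P. pyralis luciferase (10nM final) with 10uM D-luciferin and 10uM ATP (Km levels) in 50mM Tris acetate pH 7.5, 10mM Mg acetate, 0.01% Tween-20, 0.05% BSA; qHTS 6-point titration, ~60 µM downward; luminescence read.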
NPC1 promoter act: activators of NPC1 promoter; AID 485313; Potency, µM (highest dose often 9.22 µM), actives largely listed as activators; 320,000 tested, 2.4% active; Huh7 NPC1 promoter luciferase reporter, 24 h; note: nearly all actives have a fitted effect of over 60% in size
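Luciferase expression driven by the NPC1 promoter was measured in stably transfected Huh7 cells after a 24 h compound incubation, using a luciferase reagent and a luminescence read.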
ELG1 genotox: genotoxicity induction in ELG1-luciferase HEK293T cells; HEK293T ELG1-luciferase reporter, luminescence, 16 h; Potency, µM (top dose mostly 46 µM), actives largely listed as activators; 330,000 tested, 1.3% active; note: nearly all actives have a fitted effect of over 60% in size
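Reporter readout depends on ELG1 protein level, which increases with genetic stress. After 16 hr compound exposure at 37 °C, luciferase activity was quantified using ONE-Glo.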
Rab9 prom act: Rab9 promoter activation; Potency, µM (top dose mostly 9.22 µM), actives largely listed as activators; Huh7 Rab9 promoter-luciferase reporter, luminescence, 24 h; 320,000 tested, 2.8% active; AID 485297; note: nearly all actives have a fitted effect of over 60% in size
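Luciferase signal after 10 min detection reagent at ambient indicates Rab9 promoter upregulation; stably transfected Huh7 cells were treated 24 h with compound in DMSO at 37 °C, 5% CO2.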
SMN2 splice up: SMN2 splice variant enhancement. HEK293 SMN2-luciferase splicing reporter, luminescence, 30-36 h. Potency, µM (highest dose often 46.1 µM), actives largely listed as activators. AID 1458. 210,000 tested, 2.8% active; note: nearly all actives have a fitted effect of over 55% in size
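qHTS luciferase splicing reporter: luminescence rises when SMN2 exon 7 is included in transfected HEK293 cells. Compound exposure lasted 30-36 h at 37C, with 4.5 mM final sodium butyrate as control, followed by a ONE-Glo read.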
Of the large screens only hits and unclear results are named; the others gave an inactive call. A selection: hits, their analogues and other compounds. The true share with any hit is near 7.5%. Calls come from the whole dose curve; as a rule, active = well fitted curve in the direction sought with a large enough effect; inconclusive = small, poorly fitted or top-dose-only effect, or another doubt; inactive = no such curve, though single readings can be large; an effect the other way counts as inactive or inconclusive.

CCCCNC(=O)CSc1nnc(C)c2c(C)n(-c3ccccc3)nc12	none (no result: KinaseGlo FLuc, NPC1 promoter act, ELG1 genotox, Rab9 prom act, SMN2 splice up)
Cc1ccc(Cn2ccc(NC(=O)c3cc(-c4ccc(Cl)c(Cl)c4)on3)n2)cc1	none (no result: KinaseGlo FLuc, NPC1 promoter act, ELG1 genotox, Rab9 prom act)
O=C(N/N=C/c1ccccc1)c1ccc2c(c1)OCO2	FLuc counter inconclusive, NPC1 promoter act 0.562µM, ELG1 genotox inconclusive, Rab9 prom act 0.398µM (no result: KinaseGlo FLuc, SMN2 splice up)
Cc1nc(NC(=O)COC(=O)CCc2nc3ccccc3s2)c(Cl)cc1Cl	none
COc1ccc(C2CC(c3ccccc3)=NN2C(=O)c2cccs2)cc1 (stereo unspecified)	FLuc counter 17µM, Rab9 prom act inconclusive (no result: KinaseGlo FLuc, SMN2 splice up)
COc1ccc2[nH]c(=O)c3c(c2c1)OC(C)(C)C=C3	none
O=C(O)COc1cccc(/C=C2/SC(=S)N(Cc3ccccc3)C2=O)c1	FLuc counter inconclusive (no result: KinaseGlo FLuc, SMN2 splice up)
COc1ccc(C2N3CC4(C)CN2CC(c2ccccc2)(C3)C4=O)cc1 (stereo unspecified)	none (no result: KinaseGlo FLuc, NPC1 promoter act, ELG1 genotox, Rab9 prom act)
Cc1ccc(-c2cc(C(=O)N3CCN(C(=O)c4ccco4)CC3)[nH]n2)c(C)c1	FLuc counter inconclusive (no result: KinaseGlo FLuc, SMN2 splice up)
NS(=O)(=O)c1ccc(Nc2nc3ccccc3nc2NS(=O)(=O)c2cccc([N+](=O)[O-])c2)cc1	FLuc counter inconclusive
O=C(Nc1cccc(F)c1)Nc1ccc2c(c1)OCO2	FLuc counter 7.6µM, NPC1 promoter act 2.2µM, ELG1 genotox inconclusive, Rab9 prom act 2.8µM (no result: KinaseGlo FLuc, SMN2 splice up)
Cc1nc(S(=O)(=O)N2CCN(c3cccc(Cl)c3)CC2)cn1C	none (no result: KinaseGlo FLuc, NPC1 promoter act, ELG1 genotox, Rab9 prom act, SMN2 splice up)
c1ccc(Nc2nc(-c3cccs3)cs2)nc1	FLuc counter 0.76µM, NPC1 promoter act inconclusive, ELG1 genotox inconclusive, Rab9 prom act inconclusive, SMN2 splice up 3.2µM
COc1ccc(NC(=O)CSc2nccn2Cc2ccco2)cc1	FLuc counter 24µM, NPC1 promoter act 2.5µM, ELG1 genotox 16µM, Rab9 prom act 3.5µM (no result: KinaseGlo FLuc, SMN2 splice up)
CCn1nnc2sc3c(c2c1=O)CCC(C)C3 (stereo unspecified)	FLuc counter 13µM, NPC1 promoter act inconclusive, Rab9 prom act inconclusive
CC1=NN(c2ccccc2)C(=O)C1N=Nc1ccccc1 (stereo unspecified)	FLuc counter 2.39µM, NPC1 promoter act inconclusive, ELG1 genotox inconclusive, Rab9 prom act inconclusive, SMN2 splice up 14.1µM
Cc1ccc(N2C(=O)c3ccccc3C2O)nc1 (stereo unspecified)	KinaseGlo FLuc 4.47µM, FLuc counter 1.51µM, NPC1 promoter act inconclusive, ELG1 genotox inconclusive, Rab9 prom act 0.282µM, SMN2 splice up 0.562µM
Cc1ccc(NC(=O)C2CCCN(c3nnc(-n4c(C)ccc4C)s3)C2)c(C)c1 (stereo unspecified)	none (no result: KinaseGlo FLuc, NPC1 promoter act, ELG1 genotox, Rab9 prom act)
CCN(CC)CCNC(=O)C1CCN(c2cc(C)nc3c(-c4ccc(Cl)cc4)c(C)nn23)CC1	none (no result: KinaseGlo FLuc, NPC1 promoter act, ELG1 genotox, Rab9 prom act)
O=C(N/N=C/c1ccccc1C(=O)O)c1cc(-c2ccc3c4c(cccc24)CC3)n[nH]1	FLuc counter 15.1µM
Cc1cc(Cl)ccc1OCC(=O)NNC(=O)c1cnccn1	FLuc counter 16.9µM
Nc1ccc2oc(C3CCCCC3)nc2c1	FLuc counter 24µM, NPC1 promoter act inconclusive, ELG1 genotox inconclusive, Rab9 prom act inconclusive, SMN2 splice up 11µM
CCCCc1nc2ccccc2n1CC(=O)N(COCC)c1c(C)cccc1CC	none (no result: KinaseGlo FLuc, NPC1 promoter act, ELG1 genotox, Rab9 prom act)
O=C(COc1ccccc1Br)NC(=O)NC1CCCC1	FLuc counter 12µM, ELG1 genotox inconclusive, Rab9 prom act 2.82µM (no result: KinaseGlo FLuc, SMN2 splice up)
CCN(CCN1CCCC1)C(=O)c1cc(COc2ccccc2SC)on1	none (no result: KinaseGlo FLuc, SMN2 splice up)
CCOc1ccccc1C(=O)NN1C(=O)C2CCCCC2C1=O (stereo unspecified)	none
O=C(O)CN1C(=O)/C(=C\c2cc(Br)ccc2OCc2ccc(Cl)cc2)SC1=S	none (no result: KinaseGlo FLuc, SMN2 splice up)
O=C(Nc1cccc(Cl)c1)c1ccncc1	SMN2 splice up inconclusive
CNC(=O)C(=O)N/N=C/c1ccc(Br)cc1	FLuc counter inconclusive
O=C(N/N=C/c1cccc(Oc2ccccc2)c1)c1ccccc1F	FLuc counter 16.9µM, ELG1 genotox inconclusive (no result: KinaseGlo FLuc, SMN2 splice up)
CC(C)(C)C(=O)N1CCc2cc(-c3csc(N)n3)ccc21	FLuc counter 0.24µM, NPC1 promoter act 0.35µM, ELG1 genotox inconclusive, Rab9 prom act 0.089µM, SMN2 splice up inconclusive
COc1ccc(C(=O)c2oc3ccc(OC)cc3c2NC(C)=O)cc1	none
CCc1nnc(NS(=O)(=O)c2ccc(NC(=O)c3ccc(Cl)cc3)cc2)s1	FLuc counter 19µM
CN(C)c1ccc(-c2nc3cc(N)ccc3o2)cc1	FLuc counter 0.19µM, NPC1 promoter act 0.32µM, ELG1 genotox 0.52µM, Rab9 prom act 0.32µM (no result: KinaseGlo FLuc, SMN2 splice up)
